# Data as given in PubChem BioAssay (NCI).
# Several values for one entry are separate records, joined by “and”; a condition that tells them apart may be missing. Equal values may be shown once. About 79,000 compounds went through this panel and 15% of them were active in at least one assay; those are over-represented in the sample as a whole. A structure can be active in one record and inactive in another. Activity calls are given as the source filed them. No stated cut-off is given here; in the data, active means growth inhibition above about 70%; inactive means the rest.
# Assay: NCI Yeast Anticancer Drug Screen. Data for the sgs1 mgt1 strain (AID 161);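 further: 0% = growth of cultures given vehicle only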
# Conditions: S. cerevisiae sgs1 mgt1 strain, stronger effect = higher value
# Procedure: Growth inhibition of yeast strains with defined genetic alterations is measured as a screen for potential anti-cancer activity. Selected strains with alterations in DNA damage repair or cell cycle control were exposed to compounds and growth inhibition was measured relative to vehicle treated controls. The strain used in this assay is sgs1 mgt1
# [1] = at 5.0 µM (retest, dose inferred, filed as 0.5)
# [2] = at 50.0 µM (retest, dose inferred, filed as 5.0)
SMILES,growth inhibition [1],growth inhibition [2],growth inhibition (at 50.0 µM)
O=C(NC(C(=O)O)c1ccccc1)OCc1ccccc1 (configuration not stated),-1% (inactive),-2% (inactive),-23.6% (inactive) and -3.2% (inactive)
COC(=O)C1C(O)C(C)C(O)C(C)C=C(C)C2=C3C(=C(C)C(=O)c4c(O)c(c(C)c(OC(C)=O)c43)NC(=O)C(C)=C/C=C\C(C)C(O)C(C)C1O)OCO2 (configuration not stated),-11% (inactive),89% (active),90.2% (active) and -9.2% (inactive)
ClCCCN(CCCCl)c1ccc(C=Nc2cccc(Cl)c2)cc1,24% (inactive),90% (active),92.8% (active)
Nc1nnc(/C=C/c2ccccc2)o1,-8% (inactive),-9% (inactive),-4.6% (inactive)
CN(C)CCNC(=O)Cc1cc(O)c2c(c1O)C(=O)c1ccccc1C2=O,4% (inactive),28% (inactive),81.3% (active)
N#CCCC(CCC#N)(CCC#N)C(=O)c1ccccc1,7% (inactive),8% (inactive),33.2% (inactive) and -28.8% (inactive)
O=C(O)c1ccc(C(c2ccccc2)c2ccccc2)cc1,11% (inactive),99% (active),98% (active)
C=C1CCC[C@@H]2[C@@](C)(Cc3cc(O)ccc3O)C(C)CC[C@]12C (some centres not stated),25% (inactive),98% (active),97.7% (active)
O=S(=O)(O)c1ccc(-c2c3nc(c(-c4ccc(S(=O)(=O)O)cc4)c4ccc([nH]4)c(-c4ccc(S(=O)(=O)O)cc4)c4nc(c(-c5ccc(S(=O)(=O)O)cc5)c5ccc2[nH]5)C=C4)C=C3)cc1,74% (active) and 68% (inactive),29% (inactive) and 51% (inactive),94.8% (active) and 91.8% (active)
CC(C)(C)OC(=O)NOc1ccc([N+](=O)[O-])cc1[N+](=O)[O-],38% (inactive),100% (active),99.5% (active)
O=C1C=C(c2c(O)ccc3ccccc23)c2ccccc2C1=O,80% (active) and 40% (inactive),98% (active),84.8% (active) and 89.8% (active)
Cc1n(Cc2ccccc2)c2c([n+]1C)C(=O)c1ccccc1C2=O,55% (inactive),98% (active),91.2% (active)
COC(=O)CSC(=S)N1CCOCC1,4% (inactive),22% (inactive),-5.3% (inactive)
CN1C(c2ccccc2)CC(=NO)CC1c1ccccc1 (configuration not stated),6% (inactive),58% (inactive),3.9% (inactive) and 82.2% (active)
